IL1B secr inh – inflammasome signaling inhibition, IL-1 beta readout; THP-1 LPS/ATP IL-1B secretion, AlphaLISA, 16 h; active compounds read low; activity change, % at 57.5 µM; actives 4.7% (n = 360,000); AID 743279; in the data active = activity change below about -50%; inconclusive = mostly about -30% to -49%
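Secreted IL-1B measured by AlphaLISA bead assay after 16 h compound exposure of THP-1 cells; compounds (final up to 57.5 uM) added 1 h before LPS (250 ng/mL) and ATP (1.25 mM) stimulation; lower signal means less secretion.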
TDP1 cell CPT – growth inhibition of DT40 Tdp1-/-;hTDP1 cells with camptothecin (screen for TDP1 inhibitors) | chicken DT40 Tdp1-/-;hTDP1 cells + 20 nM CPT, ATP luminescence, 48 h | Potency, µM (top dose mostly 46.2 µM), inactives show top-dose activity change, negative = growth inhibition, hits mostly inhibitors | actives 12% (n = 420,000); also: potency is read from the fitted curve at half-maximal effect; nearly all actives have a fitted effect of over 55% in size
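Cell growth measured by CellTiter-Glo luminescence after a minimum 48 h, 37 C compound exposure with 20 nM CPT in Tdp1-knockout DT40 cells stably expressing hTDP1, seeded 400/well; qHTS titration format.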
HT1080 IDH1KD tx – toxicity to HT-1080 IDH1 knockdown cells (counter line); HT-1080 IDH1 knockdown viability, ATP luminescence, 48 h; Potency, µM (top dose mostly 46.1 µM), without a hit: at the top dose activity, negative = toxicity, hits mostly cytotoxic; actives 2% (n = 360,000); AID 686971;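 also: potency is read from the fitted curve at half-maximal effect; 0% = DMSO wells and -100% = cell-free medium wells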
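Viability of IDH1-knockdown HT-1080 fibrosarcoma cells was assessed by CellTiter-Glo after 48 h at 37 °C with titrated compound; concentration-effect curves were classified by fit quality and response size.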
12-LOX inh – blocks human arachidonate 12S-lipoxygenase; Potency, µM (series often up to 108 µM), for inactives: at the top dose activity change, negative = inhibition, most hits filed as inhibitors; actives 1.1% (n = 580,000); P18054; purified 12hLO, xylenol orange hydroperoxide absorbance; AID 1671190; also: potency is read from the fitted curve at half-maximal effect
Target sequence (P18054 whole entry, looked up): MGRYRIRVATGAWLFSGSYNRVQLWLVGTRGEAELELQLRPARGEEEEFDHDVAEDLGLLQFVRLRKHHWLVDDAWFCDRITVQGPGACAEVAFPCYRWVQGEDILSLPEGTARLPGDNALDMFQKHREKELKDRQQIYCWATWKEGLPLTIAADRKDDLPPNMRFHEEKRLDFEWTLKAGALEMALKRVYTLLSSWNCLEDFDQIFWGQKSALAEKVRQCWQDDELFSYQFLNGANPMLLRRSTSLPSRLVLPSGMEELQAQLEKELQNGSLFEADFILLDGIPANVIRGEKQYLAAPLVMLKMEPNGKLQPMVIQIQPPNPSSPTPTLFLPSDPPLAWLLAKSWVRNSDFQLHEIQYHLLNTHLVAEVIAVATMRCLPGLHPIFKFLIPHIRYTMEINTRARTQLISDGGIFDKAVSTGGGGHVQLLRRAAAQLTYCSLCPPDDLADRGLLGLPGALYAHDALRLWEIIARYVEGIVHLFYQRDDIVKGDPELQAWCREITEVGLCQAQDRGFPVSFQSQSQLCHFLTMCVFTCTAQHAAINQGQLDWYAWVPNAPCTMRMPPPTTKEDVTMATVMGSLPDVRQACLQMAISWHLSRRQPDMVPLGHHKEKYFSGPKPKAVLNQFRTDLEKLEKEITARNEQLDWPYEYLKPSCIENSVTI
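Hydroperoxide product was detected by ferrous iron/xylenol orange as the 573 to 405 nm absorbance ratio. Arachidonic acid at 40 uM (final) was turned over for 30 min at room temperature by 150 nM human 12hLO, pH 7.0 Hepes buffer, after 15 min compound preincubation.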
DT40 TDP1 no CPT – qHTS for Inhibitors of human tyrosyl-DNA phosphodiesterase 1 (TDP1): qHTS in cells in absence of CPT; DT40 Tdp1-/- hTDP1 cells, no CPT, ATP luminescence, 48 h; Potency, µM (top dose mostly 46.2 µM), inactives show at the top dose activity change, negative = growth inhibition, usual class: inhibitors; actives 15% (n = 420,000); also: potency is read from the fitted curve at half-maximal effect; nearly all actives have a fitted effect of over 55% in size
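Chicken DT40 Tdp1-/- cells complemented with human TDP1, screened without camptothecin (DMSO vehicle only), 400 cells/well. Compounds pin-transferred, cells incubated at 37 °C for at least 48 hr. Growth read as ATP-dependent luminescence (CellTiter-Glo, 30 min at RT).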
HT1080-NT tox – kills 2HG-producing HT-1080-NT fibrosarcoma cells; actives 1.6% (n = 360,000); HT-1080-NT fibrosarcoma viability, CellTiter-Glo ATP luminescence, 48 h; Potency, µM (top dose mostly 46.1 µM), for inactives: top-dose activity, negative = less viability, usual class: cytotoxic; AID 686970;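 also: NT is the 2HG producing partner of a matched IDH1 knockdown line; potency is read from the fitted curve at half-maximal effect; 0% = DMSO-treated cells and -100% = media-only wells without cells; nearly all actives have a fitted effect of over 55% in size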
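Fibrosarcoma NT cells, 750 per well in 5% FBS RPMI, were exposed to compound for 48 hours. Viability: CellTiter-Glo luminescence.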
Active calls of the source: *; ? = inconclusive; nt = no result shown; [ ] = dose if it differs, or a comment. The sample as a whole holds a higher share of hits than the screen did. Unless noted, calls follow the shape of the dose curve; as a rule, active = well fitted curve in the direction sought with a large enough effect; inconclusive = small, poorly fitted or top-dose-only effect, or another doubt; inactive = no such curve, though single readings can be large; an effect the other way counts as inactive or inconclusive. Unless noted, % is scaled to controls: 0 for no effect and ±100 for the full control effect.

SMILES	IL1B secr inh	TDP1 cell CPT	HT1080 IDH1KD tx	12-LOX inh	DT40 TDP1 no CPT	HT1080-NT tox
CCNc1nc(NC(C)(C)C)nc(N2CCCCC2)n1	-81.4*	20.6µM*	-16.1%	-3.8%	20.6µM*	-19.6%
O=C(c1cccc(F)c1)N1CCC(N2CCOCC2)CC1	13.8	5.8µM*	8.4%[9.24 µM]	?	-9.5%	21.6%
Cc1cc2c(cc1C)C(c1ccccc1OC(C)C)CC(=O)N2 (stereo not given)	-9.9	?	2.31µM*	-29.4%	?	4.11µM*
O=C(O)c1ccc(-n2nnc3ccccc32)c([N+](=O)[O-])c1	11.7	7.3%	1.1%	-12.2%	6.0%	7.0%
CCC(CC)(Cc1nc2ccccc2s1)C(=O)O	nt	nt	nt	-5.3%	nt	nt
CCN(CC)C(=O)CC(c1cc(OC)c(OC)c(OC)c1)c1c(OC)cc(OC)c2ccc(=O)oc12 (stereo not given)	11.0	?	0.2%	33.4%	-21.4%	1.0%
O=C(c1ccc(CS(=O)c2ccccc2Cl)o1)N1CCN(c2ccccc2F)CC1 (stereo not given)	nt	1.3µM*	nt	0.0%	1.3µM*	nt
CC1(C(=O)NS(=O)(=O)C2CC2)CCCN(C(=O)c2cccc(Cl)c2)C1 (stereo not given)	-2.0	7.31µM*	27.2%	0.4%	1.46µM*	4.0%
O=C(Nc1cccnc1)c1ccc(Br)s1	-5.6	?	10µM*	-58.8%	?	?
COc1ccc(OC)c(/C=C/c2cc3ccccc3cn2)c1	nt	5.01µM*	nt	nt	5.01µM*	nt
Cc1cc(NC(=O)c2cc(F)ccc2Br)n(CCC#N)n1	nt	nt	nt	21.0%	nt	nt
O=C(CSc1nnc(-c2cccs2)n1C1CC1)N1CCc2ccccc2C1	nt	nt	nt	10.4%	nt	nt
CCN(CC)c1ccc(/C=c2\sc3nnc(-c4ccccc4Cl)n3c2=O)cc1	0.0	?	1.2%	24.5%[57.4 µM]	?	2.0%
O=C(O)/C=C/C(=O)Nc1ccc(N2CCOCC2)cc1	nt	nt	nt	31.6µM*	nt	nt
COc1ccc(Cn2c(C3CCN(C(=O)Cc4cccc(OC)c4)CC3)n[nH]c2=O)cc1	nt	nt	nt	-10.6%	nt	nt
COc1ccc(C(=O)CC(=O)C(=O)Nc2ccccc2C(F)(F)F)cc1	19.4	10.3µM*	?	0.0%	6.51µM*	-18.1%
O=C(NC1CCCc2ccccc21)c1cc(-c2cccc(Br)c2)nc2ccccc12 (stereo not given)	nt	nt	nt	-15.0%	nt	nt
O=C(c1ccccc1)c1ccc(C(=O)N2CCN(c3ccc(O)cc3)CC2)cc1	-5.2	-27.2%	3.7%	?	-29.9%	3.9%
O=C(NNC(=O)c1ccc([N+](=O)[O-])cc1)c1ccc(Br)cc1	-11.2	-47.0%	-3.4%	-12.0%	-25.1%	-3.9%
COc1cnc(-c2ccccn2)nc1Oc1ccccc1Cl	1.8	?	1.3%	7.9%	?	13.5%
O=C(c1ccccc1Cl)N1CCN(c2nc3ncccc3o2)CC1	nt	nt	nt	34.7%	nt	nt
Cc1ccc(C(=O)N2CCN(c3cccc(C)c3C)CC2)o1	10.6	16.4µM*	?	?	?	?
Cc1ccc(-c2nc3ccc(Br)cn3c2CC(C)(C)C)cc1	4.2	?	4.4%	?	11.6µM*	3.0%
CCOc1ccc(NC(=O)/C(C#N)=C/c2cn(CC(=O)O)c3ccccc23)cc1	8.8	-23.1%	0.5%	-12.9%	-17.3%	4.8%
CCOC(=O)c1ccc(NC(=O)Cn2nnc(-c3ccccc3)n2)cc1	-19.7	?	-24.0%	0.0%	?	-9.1%
CC1(C(=O)NCC2CC2)Cc2c(-c3ccccc3)ccnc2O1 (stereo not given)	44.6	9.2µM*	-24.2%	-1.5%	13µM*	-20.6%
O=C(Nc1cc(Cl)cc(Cl)c1)c1ccc(F)c(S(=O)(=O)NCc2ccccc2Cl)c1	nt	-99.3%	nt	-27.5%	10.3µM*	nt

Compound activity deposited in PubChem by National Center for Advancing Translational Sciences (NCATS).
